# Records with an inconclusive call do not appear. A call without a number means that no potency is given here. The source made the active and inactive calls. Unless noted, calls follow the shape of the dose curve; as a rule, active = well fitted curve in the direction sought with a large enough effect; inconclusive = small, poorly fitted or top-dose-only effect, or another doubt; inactive = no such curve, though single readings can be large; an effect the other way counts as inactive or inconclusive.
# Experiments:
# [1] = target: Thioredoxin reductase 1, cytoplasmic (Rattus norvegicus) (UniProt O89049); assay: qHTS Assay for Inhibitors of Mammalian Selenoprotein Thioredoxin Reductase 1 (TrxR1) (AID 488773); details: Potency: inhibition; also: nearly all actives have a fitted effect of over 40% in size; also: potency is read from the fitted curve at half-maximal effect
# Chain of Thioredoxin reductase 1, cytoplasmic (Rattus norvegicus) (O89049 whole entry, looked up): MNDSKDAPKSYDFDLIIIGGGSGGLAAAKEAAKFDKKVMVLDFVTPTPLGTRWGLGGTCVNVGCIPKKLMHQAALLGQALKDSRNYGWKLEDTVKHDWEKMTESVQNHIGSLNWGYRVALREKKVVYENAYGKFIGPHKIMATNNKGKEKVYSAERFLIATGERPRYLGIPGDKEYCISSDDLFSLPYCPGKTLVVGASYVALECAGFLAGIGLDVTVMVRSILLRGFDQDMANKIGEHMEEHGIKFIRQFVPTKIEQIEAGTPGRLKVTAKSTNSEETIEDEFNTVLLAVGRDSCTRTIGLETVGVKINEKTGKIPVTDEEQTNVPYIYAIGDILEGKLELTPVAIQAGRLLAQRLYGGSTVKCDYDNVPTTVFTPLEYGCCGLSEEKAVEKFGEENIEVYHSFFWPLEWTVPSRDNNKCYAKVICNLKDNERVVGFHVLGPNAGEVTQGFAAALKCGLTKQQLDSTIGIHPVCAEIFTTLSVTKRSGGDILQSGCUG
# How it was run: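 Inhibition is scored from the loss of NADPH fluorescence between first and last reads of an 8-min kinetic run. Selenite (400 uM) was the substrate, added after 15 min compound preincubation at room temperature.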
# [2] = target: Flap endonuclease 1 (Homo sapiens) (UniProt P39748); assay: qHTS Validation Assay for the Inhibitors of Human Flap endonuclease 1 (FEN1) (AID 488816)
# Chain of Flap endonuclease 1 (Homo sapiens) (P39748 whole entry, looked up): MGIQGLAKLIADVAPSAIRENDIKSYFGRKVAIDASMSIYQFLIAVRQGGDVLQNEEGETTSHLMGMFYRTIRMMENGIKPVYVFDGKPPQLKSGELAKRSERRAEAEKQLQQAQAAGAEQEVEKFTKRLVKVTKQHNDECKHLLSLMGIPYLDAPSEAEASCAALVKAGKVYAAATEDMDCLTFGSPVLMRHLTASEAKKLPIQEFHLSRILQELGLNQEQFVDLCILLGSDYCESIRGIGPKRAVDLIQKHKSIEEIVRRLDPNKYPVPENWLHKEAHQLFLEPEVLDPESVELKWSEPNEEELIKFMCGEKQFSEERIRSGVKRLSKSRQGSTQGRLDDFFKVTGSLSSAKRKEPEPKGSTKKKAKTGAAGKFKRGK
# How it was run: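 Steps: add FEN1 (10 nM reagent) or buffer only; pin compounds; hold 15 min at room temperature; start with substrate, 50 nM final; read at 0 and 15 min; correct, normalize and fit a four-parameter Hill curve.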
# [3] = target: M-phase phosphoprotein 8 (Homo sapiens) (UniProt Q99549); assay: qHTS Validation Assay for Inhibitors for MPP8 Chromodomain Interactions with Methylated Histone Tails (AID 488949);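 also: 50 nM MPP8 with 50 nM peptide preformed then compounds added for 30 min; AlphaScreen signal from MPP8 chromodomain bound to biotinylated H3K9me3 peptide; top concentration of the series differs between compounds; nearly all actives have a fitted effect of over 55% in size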
# Chain of M-phase phosphoprotein 8 (Homo sapiens) (Q99549 whole entry, looked up): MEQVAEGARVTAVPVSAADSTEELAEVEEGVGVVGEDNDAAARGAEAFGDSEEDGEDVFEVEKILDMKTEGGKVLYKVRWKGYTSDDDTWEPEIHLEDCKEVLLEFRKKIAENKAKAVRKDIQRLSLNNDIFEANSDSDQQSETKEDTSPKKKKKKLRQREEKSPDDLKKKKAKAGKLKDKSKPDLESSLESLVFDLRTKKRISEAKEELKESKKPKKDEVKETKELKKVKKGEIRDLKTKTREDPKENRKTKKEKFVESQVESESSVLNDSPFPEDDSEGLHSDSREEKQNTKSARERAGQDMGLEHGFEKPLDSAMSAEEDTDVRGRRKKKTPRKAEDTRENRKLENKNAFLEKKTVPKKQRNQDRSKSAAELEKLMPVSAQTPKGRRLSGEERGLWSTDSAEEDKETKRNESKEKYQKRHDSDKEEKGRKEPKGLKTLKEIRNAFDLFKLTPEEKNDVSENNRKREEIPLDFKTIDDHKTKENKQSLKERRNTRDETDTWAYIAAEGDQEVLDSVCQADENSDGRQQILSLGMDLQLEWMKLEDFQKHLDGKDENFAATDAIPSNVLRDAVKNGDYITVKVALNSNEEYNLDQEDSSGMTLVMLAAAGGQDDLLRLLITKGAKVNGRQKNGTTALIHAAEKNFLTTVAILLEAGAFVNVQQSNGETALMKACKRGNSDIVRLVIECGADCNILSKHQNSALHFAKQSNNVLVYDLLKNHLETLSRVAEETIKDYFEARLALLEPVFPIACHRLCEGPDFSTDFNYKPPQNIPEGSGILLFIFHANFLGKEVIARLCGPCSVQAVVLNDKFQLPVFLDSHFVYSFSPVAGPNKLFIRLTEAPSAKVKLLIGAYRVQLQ
# How it was run: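 50 nM MPP8 + 50 nM b-H3K9me3 peptide, PBS pH 7.4/0.01% Tween-20, 30 min RT; + cpd 30 min RT; + AlphaScreen donor/Ni-chelate acceptor beads 10 ug/mL final, 30 min dark; luminescence read.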
# [4] = target: Chromobox protein homolog 1 (Homo sapiens) (UniProt P83916); assay: qHTS Validation Assay for Inhibitors of HP1-beta Chromodomain Interactions with Methylated Histone Tails (AID 488953); also: nearly all actives have a fitted effect of over 50% in size; also: potency is read from the fitted curve at half-maximal effect
# Chain of Chromobox protein homolog 1 (Homo sapiens) (P83916 whole entry, looked up): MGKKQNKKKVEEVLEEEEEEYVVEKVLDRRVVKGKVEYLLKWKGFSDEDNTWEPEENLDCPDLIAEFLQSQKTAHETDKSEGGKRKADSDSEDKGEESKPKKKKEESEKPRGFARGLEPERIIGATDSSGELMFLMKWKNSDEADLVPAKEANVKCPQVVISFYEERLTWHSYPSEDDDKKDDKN
# How it was run: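 AlphaScreen proximity signal from streptavidin donor and nickel chelate acceptor beads (final 10 ug/mL) after 30 min dark incubation. Compounds had 30 min at room temperature with preformed complex of 50 nM HP1-beta and 50 nM b-H3(1-18)K9me3 in PBS pH 7.4 with 0.01% Tween-20.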
# [5] = target: Methanococcus maripaludis chaperonin (MmCpn) (UniProt Q6LX38); assay: High-Throughput Screening for Modulators of Cytosolic Chaperonin Activity: MmCpn Primary Screen (AID 488978);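 also: 50 nM MmCpn enzyme hydrolysing 30 µM ATP at 37 °C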
# How it was run: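 Steps: chaperonin 50 nM final; add compound, 5 min RT; start with ATP, 30 uM final; hold 10 min at 37C; add ADP Transcreener HTRF reagent, 5 min; read ex 320, em 590 and 665 nm.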
# [6] = target: Transient receptor potential cation channel subfamily V member 1 (Homo sapiens) (UniProt Q8NER1); assay: HTS Assay for Compounds that Act as Enhancers of the Vanilloid Receptor 1 (AID 488979)
# Chain of Transient receptor potential cation channel subfamily V member 1 (Homo sapiens) (Q8NER1 whole entry, looked up): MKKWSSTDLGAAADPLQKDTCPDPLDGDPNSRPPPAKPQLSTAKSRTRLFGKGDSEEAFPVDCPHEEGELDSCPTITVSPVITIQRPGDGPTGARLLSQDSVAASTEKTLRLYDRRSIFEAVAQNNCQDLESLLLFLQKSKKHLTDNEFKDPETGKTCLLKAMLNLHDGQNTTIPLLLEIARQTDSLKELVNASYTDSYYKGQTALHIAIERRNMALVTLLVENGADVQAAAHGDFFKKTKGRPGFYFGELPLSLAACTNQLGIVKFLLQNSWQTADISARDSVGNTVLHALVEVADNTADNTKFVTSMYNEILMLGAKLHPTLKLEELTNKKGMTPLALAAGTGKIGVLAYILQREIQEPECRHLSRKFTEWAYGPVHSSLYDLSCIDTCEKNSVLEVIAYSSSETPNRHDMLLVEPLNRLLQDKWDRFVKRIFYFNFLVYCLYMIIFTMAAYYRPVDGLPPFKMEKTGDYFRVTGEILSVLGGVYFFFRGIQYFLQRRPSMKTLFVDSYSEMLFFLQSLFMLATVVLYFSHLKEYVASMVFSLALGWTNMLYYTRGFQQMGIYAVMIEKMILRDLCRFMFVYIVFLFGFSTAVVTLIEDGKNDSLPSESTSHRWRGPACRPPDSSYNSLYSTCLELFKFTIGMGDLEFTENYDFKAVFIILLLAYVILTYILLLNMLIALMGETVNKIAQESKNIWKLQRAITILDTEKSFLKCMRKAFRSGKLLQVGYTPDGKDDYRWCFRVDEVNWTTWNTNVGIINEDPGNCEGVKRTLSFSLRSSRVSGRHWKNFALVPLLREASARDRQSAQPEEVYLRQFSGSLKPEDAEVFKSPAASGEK
# How it was run: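 TRPV1-expressing cells loaded with Fluo-8 calcium dye; compounds added and calcium influx read kinetically for 3 min (agonist phase), then capsaicin at EC20 added and read 2 min more for enhancement. Fluorescence ex 480/em 520 nm.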
# [7] = target: Thyrotropin receptor (Homo sapiens) (UniProt P16473); assay: qHTS Assay for Antagonists of the Thyroid Stimulating Hormone Receptor (AID 488980); also: series mostly up to about 58 µM
# Chain of Thyrotropin receptor (Homo sapiens) (P16473 whole entry, looked up): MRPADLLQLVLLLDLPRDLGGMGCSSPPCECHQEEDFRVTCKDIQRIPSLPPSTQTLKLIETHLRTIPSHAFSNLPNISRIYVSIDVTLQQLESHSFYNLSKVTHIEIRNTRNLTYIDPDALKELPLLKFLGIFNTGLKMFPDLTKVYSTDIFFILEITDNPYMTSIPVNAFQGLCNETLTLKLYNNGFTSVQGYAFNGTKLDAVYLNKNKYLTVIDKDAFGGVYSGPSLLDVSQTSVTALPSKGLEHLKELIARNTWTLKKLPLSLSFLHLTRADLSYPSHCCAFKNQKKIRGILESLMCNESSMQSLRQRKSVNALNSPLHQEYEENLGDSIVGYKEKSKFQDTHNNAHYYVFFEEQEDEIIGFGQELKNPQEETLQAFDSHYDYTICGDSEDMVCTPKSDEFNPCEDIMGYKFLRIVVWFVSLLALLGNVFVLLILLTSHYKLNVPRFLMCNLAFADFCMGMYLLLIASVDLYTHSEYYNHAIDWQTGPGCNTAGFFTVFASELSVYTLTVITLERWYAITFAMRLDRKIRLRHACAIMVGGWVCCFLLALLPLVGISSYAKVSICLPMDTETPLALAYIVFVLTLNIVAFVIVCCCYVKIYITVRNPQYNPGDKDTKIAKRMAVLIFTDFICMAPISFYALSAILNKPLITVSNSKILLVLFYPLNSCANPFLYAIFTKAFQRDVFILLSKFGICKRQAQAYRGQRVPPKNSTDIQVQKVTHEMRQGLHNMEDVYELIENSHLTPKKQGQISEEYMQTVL
# How it was run: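 Readout is cAMP by HTRF competition between cellular cAMP and cAMP-d2 for a cryptate-labelled antibody. Antagonism was assessed in TSHR-transfected HEK293 cells stimulated with 4 nM TSH (EC80, final) in the presence of RO 20-1724.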
# [8] = target: D(1A) dopamine receptor (Homo sapiens) (UniProt P21728); assay: HTS Assay for Allosteric Agonists of the Human D1 Dopamine Receptor: Primary Screen for Agonists (AID 488981)
# Chain of D(1A) dopamine receptor (Homo sapiens) (P21728 whole entry, looked up): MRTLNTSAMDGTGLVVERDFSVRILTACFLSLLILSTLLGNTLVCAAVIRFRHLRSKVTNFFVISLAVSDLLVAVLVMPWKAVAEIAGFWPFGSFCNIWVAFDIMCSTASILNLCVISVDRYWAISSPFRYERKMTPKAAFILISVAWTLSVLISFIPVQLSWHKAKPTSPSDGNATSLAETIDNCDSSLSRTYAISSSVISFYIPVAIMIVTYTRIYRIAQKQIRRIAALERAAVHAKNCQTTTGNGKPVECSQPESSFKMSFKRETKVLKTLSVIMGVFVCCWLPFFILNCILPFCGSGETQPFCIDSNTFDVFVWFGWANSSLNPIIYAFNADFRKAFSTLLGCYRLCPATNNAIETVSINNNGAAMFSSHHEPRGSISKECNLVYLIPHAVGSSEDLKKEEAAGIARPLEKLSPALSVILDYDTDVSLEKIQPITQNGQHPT
# How it was run: (§1)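 Tetracycline-induced HEK293 T-REx cells force-coupled to calcium signalling were incubated overnight at 30 C and dye-loaded at room temperature. Calcium flux over 180 s after compound addition flagged agonists; a further 180 s read after EC20 dopamine flagged potentiators.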
# [9] = target: D(1A) dopamine receptor (Homo sapiens) (UniProt P21728); assay: HTS Assay for Allosteric Agonists of the Human D1 Dopamine Receptor: Primary Screen for Antagonists (AID 488983);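 also: calcium flux response to an EC80 dopamine challenge measured with no-wash dye; nearly all actives have a fitted effect of over 65% in size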; also: potency is read from the fitted curve at half-maximal effect
# How it was run: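 Calcium-flux read-out in inducible HEK293 T-REx cells expressing D1, dye-loaded 30–90 min at room temperature. Kinetic reads: 180 s after compound (agonist phase), then 180 s after an EC80 dopamine challenge.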
# [10] = Validation screen for small molecules that induce genotoxicity in human embryonic kidney (HEK293T) cells expressing luciferase-tagged ELG1 (AID 493106)
# How it was run: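 ELG1-luciferase reporter readout (ONE-Glo, 30 min, room temperature) after 16 hr compound treatment at 37 °C of HEK293T cells at 2,000 per well. Rising luminescence flags genotoxic stress.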
# [11] = target: ATPase family AAA domain-containing protein 5 (Homo sapiens) (UniProt Q96QE3); assay: Validation screen for small molecules that inhibit ELG1-dependent DNA repair in human embryonic kidney (HEK293T) cells expressing luciferase-tagged ELG1 (AID 493107); also: nearly all actives have a fitted effect of over 70% in size; also: potency is read from the fitted curve at half-maximal effect
# How it was run: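 Luciferase read-out, ONE-Glo, 30 min at room temperature, follows 16 h co-exposure at 37 C of compound and the DNA-damaging agent 5-fluorouridine. Cells: HEK293T with ELG1-luciferase fusion, 2,000 per well, DMSO as vehicle.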
# [12] = Nrf2 qHTS screen for inhibitors: Validation (AID 493153; active = well fitted inhibition curve with a large enough effect in the main read-out, with a control signal flat, not every such curve was filed as active); details: Potency: luciferase luminescence; viability change: measured here: cytotoxicity max response
# How it was run: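 Concentration-response on A549 ARE_Fluc reporter cells exposed 18-24 h at 37 C, 5% CO2. Cytotoxicity read first by CellTiter-Fluor fluorescence (Ex 405/Em 525), then Nrf2 inhibition by BugLite luminescence after 15 min.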
# [13] = qHTS for Inhibitors of Cell Surface uPA Generation: Validation Assay (AID 493164);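 also: RAW 264.7 macrophage cells exposed to compound for 18 h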
# How it was run: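 ATP-Lite luminescence read-out: ATP remains high when uPA activity-dependent LF translocation into the cytoplasm is blocked. RAW 264.7 cells, 18 h compound exposure at 37 C; 7-point titration, 2.45 nM to 38.3 uM final.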
# [14] = target: Galactokinase (Homo sapiens) (UniProt P51570); assay: qHTS Validation Assay for Inhibitors of Human Galactokinase (GALK) (AID 493189)
# Chain of Galactokinase (Homo sapiens) (P51570 whole entry, looked up): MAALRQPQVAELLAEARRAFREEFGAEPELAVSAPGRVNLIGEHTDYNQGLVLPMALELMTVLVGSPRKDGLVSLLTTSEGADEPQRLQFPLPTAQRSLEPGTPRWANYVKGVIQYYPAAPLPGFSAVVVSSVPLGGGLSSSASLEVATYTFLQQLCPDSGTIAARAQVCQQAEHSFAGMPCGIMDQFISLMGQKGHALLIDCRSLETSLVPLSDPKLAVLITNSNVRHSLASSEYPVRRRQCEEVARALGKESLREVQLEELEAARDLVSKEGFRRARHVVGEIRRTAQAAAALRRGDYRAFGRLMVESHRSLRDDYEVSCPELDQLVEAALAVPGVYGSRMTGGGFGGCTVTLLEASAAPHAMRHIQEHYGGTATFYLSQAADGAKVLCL
# How it was run: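 5 nM GALK / 100 uM galactose / 35 uM ATP, 20 mM HEPES pH8.0, 5 mM MgCl2, 60 mM NaCl, 1 mM DTT, 0.01% BSA (final). RT 1 h; Kinase-Glo Plus luminescence.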
# [15] = Validation screen for small molecules that induce DNA re-replication in SW480 colon adenocarcinoma cells (AID 504364)
# How it was run: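 Image-based DNA content read-out: Hoechst stain 40 min, total nuclear fluorescence intensity (ex 405 nm, em 500-530 nm) after 48 h compound exposure of 250 SW480 cells/well at 37 C, 5% CO2, versus DMSO vehicle.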
# [16] = target: D(1A) dopamine receptor (Homo sapiens) (UniProt P21728); assay: HTS Assay for Allosteric Agonists of the Human D1 Dopamine Receptor: Primary Screen for Potentiators (AID 488982); also: potency is read from the fitted curve at half-maximal effect
# How it was run: as §1
# [17] = target: ATP-dependent 6-phosphofructokinase (Trypanosoma brucei brucei) (UniProt O15648); assay: qHTS Assay to Find Inhibitors of T. brucei phosphofructokinase: hit validation (AID 492961);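 also: luminescence reports ADP formed as PFK phosphorylates fructose-6-phosphate with ATP; series mostly up to about 51 µM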
# How it was run: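 Percent activity derived from corrected luminescence, normalized between 0x and 1x enzyme controls, then fitted to concentration-response curves. Conditions: 1.25 nM PFK, 0.1 mM ATP, 0.5 mM F6P, 45 min RT.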
# [18] = target: Thyrotropin-releasing hormone receptor (Homo sapiens) (UniProt P34981); assay: qHTS for Small Molecule Agonists and Allosteric Enhancers of Human TRH Receptor: Validation Screen for Agonists (AID 493127;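 active = calcium activation more than 3 SD above the typical response in the agonist read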;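 also: intracellular calcium rise by fluo-8 fluorescence before TRH EC20 addition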); details: TRH receptor agonist cell assay; at 2 µM; stronger effect = higher value
# Chain of Thyrotropin-releasing hormone receptor (Homo sapiens) (P34981 whole entry, looked up): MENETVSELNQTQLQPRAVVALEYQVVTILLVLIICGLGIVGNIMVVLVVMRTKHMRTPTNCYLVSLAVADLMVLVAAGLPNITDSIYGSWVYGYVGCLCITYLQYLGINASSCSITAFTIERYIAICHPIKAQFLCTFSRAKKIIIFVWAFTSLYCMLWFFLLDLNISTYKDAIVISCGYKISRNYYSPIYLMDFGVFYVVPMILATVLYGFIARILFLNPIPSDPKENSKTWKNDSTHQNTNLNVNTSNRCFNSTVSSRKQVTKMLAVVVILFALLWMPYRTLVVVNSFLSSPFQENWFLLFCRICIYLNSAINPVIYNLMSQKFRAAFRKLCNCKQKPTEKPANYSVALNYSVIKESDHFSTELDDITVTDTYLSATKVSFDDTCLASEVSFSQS
# How it was run: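 Compound-evoked intracellular calcium release in fluo-8-loaded TRHR cells, read kinetically on FDSS (Ex 480/Em 530, 1 s/cycle) after 23 nL pintool transfer. Agonist phase preceded 10 nM TRH EC20 addition.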
# [19] = target: Tyrosyl-DNA phosphodiesterase 1 (Homo sapiens) (UniProt Q9NUW8); assay: Confirmation Assay for Inhibitors of Tyrosyl-DNA Phosphodiesterase (TDP1) (AID 489007); details: recombinant human TDP1 enzymatic activity, dose-response; also: potency is read from the fitted curve at half-maximal effect; nearly all actives have a fitted effect of over 40% in size
# How it was run: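 AlphaScreen assay of tyrosine-FITC cleavage from a biotinylated DNA substrate (15 nM) by E. coli-expressed human Tdp1 (1 nM). Sequence: compound preincubation 15 min, reaction 5 min, bead detection 10 min, all at room temperature. No-enzyme wells give maximum signal.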
# [20] = target: Thioredoxin reductase 1, cytoplasmic (Rattus norvegicus) (UniProt O89049); assay: qHTS Assay for Substrates of Mammalian Selenoprotein Thioredoxin Reductase 1 (TrxR1) (AID 488772);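 also: series mostly up to about 57 µM; a drop in NADPH fluorescence below the no-compound background marks a TrxR1 substrate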
# How it was run: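 In this dual-purpose format, potential substrates are identified from the first fluorescence read after selenite addition, not from the 8-minute delta. Rat enzyme is preincubated with NADPH and then with compound at ~22 deg C.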
compound,measurement,setting,value
OC1CCCCC1N1CCC(c2ccccc2)CC1 (stereo not drawn),Potency,[1],inactive
same,Potency,[2],inactive
same,Potency,[3],inactive
same,Potency,[4],inactive
same,outcome,[5],inactive
same,outcome,[6],inactive
same,outcome,[7],inactive
same,Potency,[8],inactive
same,Potency,[9],inactive
same,Potency,[10],inactive
same,Potency,[11],inactive
same,Potency,[12],inactive
same,viability change,[12],-3.18%
same,outcome,[13],inactive
same,outcome,[14],inactive
same,Potency,[15],inactive
Ic1ccccc1CNC1C2CCN(CC2)C1C(c1ccccc1)c1ccccc1 (stereo not drawn),Potency,[1],inactive
same,Potency,[2],inactive
same,Potency,[4],44.7 µM (active)
same,outcome,[5],inactive
same,outcome,[7],inactive
same,Potency,[16],4.11 µM (active)
same,Potency,[10],inactive
same,Potency,[11],16.4 µM (active)
same,outcome,[13],inactive
same,Potency,[15],inactive
C=CCN1CCC23c4c5ccc(O)c4O[C@H]2C(=O)CC[C@@]3(O)C1C5 (stereo partly drawn),Potency,[1],inactive
same,Potency,[2],inactive
same,Potency,[4],inactive
same,outcome,[5],inactive
same,outcome,[6],inactive
same,outcome,[7],inactive
same,Potency,[8],inactive
same,Potency,[16],inactive
same,Potency,[9],inactive
same,Potency,[17],inactive
same,Potency,[10],inactive
same,Potency,[12],inactive
same,viability change,[12],2.4%
same,outcome,[13],inactive
same,outcome,[14],inactive
same,Potency,[15],inactive
CCCn1c(C)c(C(=O)c2ccc3ccccc3c2)c2ccccc21,Potency,[1],inactive
same,Potency,[2],inactive
same,Potency,[4],inactive
same,outcome,[5],inactive
same,outcome,[6],inactive
same,outcome,[7],inactive
same,Potency,[8],inactive
same,Potency,[16],inactive
same,Potency,[9],inactive
same,Potency,[10],inactive
same,activation,[18],-5.69% (inactive)
same,outcome,[13],inactive
same,outcome,[14],inactive
NC(Cc1cc(O)c(O)cc1O)C(=O)O (stereo not drawn),Potency,[1],10.6 µM (active)
same,Potency,[4],0.316 µM (active)
same,outcome,[5],inactive
same,outcome,[6],inactive
same,outcome,[7],inactive
same,Potency,[8],inactive
same,Potency,[16],inactive
same,Potency,[9],inactive
same,Potency,[19],4.47 µM (active)
same,Potency,[10],inactive
same,Potency,[11],inactive
same,Potency,[12],inactive
same,viability change,[12],-20.4%
same,outcome,[13],inactive
same,outcome,[14],inactive
same,Potency,[15],inactive
CN1CCC(c2c[nH]c3ccc(O)cc23)CC1,Potency,[1],inactive
same,Potency,[3],inactive
same,Potency,[4],inactive
same,outcome,[5],inactive
same,outcome,[6],inactive
same,outcome,[7],inactive
same,Potency,[8],inactive
same,Potency,[16],inactive
same,Potency,[9],6.31 µM (active)
same,Potency,[10],inactive
same,Potency,[12],inactive
same,viability change,[12],-1.47%
same,outcome,[13],inactive
same,outcome,[14],inactive
same,Potency,[15],inactive
NC(=O)CI,outcome,[20],inactive
same,outcome,[5],inactive
same,outcome,[6],inactive
same,outcome,[7],inactive
same,Potency,[8],inactive
same,Potency,[9],inactive
same,Potency,[10],inactive
same,Potency,[11],inactive
same,activation,[18],-0.125% (inactive)
same,Potency,[12],inactive
same,viability change,[12],7.18%
same,outcome,[13],inactive
same,outcome,[14],inactive
same,Potency,[15],inactive
CCCn1c(=O)c2[nH]c(C3CCCC3)nc2n(CCCOC(=O)c2ccc(S(=O)(=O)F)cc2)c1=O,Potency,[1],inactive
same,Potency,[2],inactive
same,Potency,[3],inactive
same,Potency,[4],inactive
same,outcome,[5],inactive
same,outcome,[6],inactive
same,outcome,[7],inactive
same,Potency,[8],inactive
same,Potency,[9],inactive
same,Potency,[10],inactive
same,activation,[18],-5.75% (inactive)
same,outcome,[13],inactive
same,outcome,[14],inactive
same,Potency,[15],inactive
C[N+]1(C)CCc2cc3c(cc2[C@H]1[C@@H]1OC(=O)c2c1ccc1c2OCO1)OCO3,Potency,[1],inactive
same,Potency,[2],inactive
same,Potency,[3],inactive
same,Potency,[4],inactive
same,outcome,[5],inactive
same,Potency,[8],inactive
same,Potency,[9],inactive
same,Potency,[10],inactive
same,Potency,[12],inactive
same,viability change,[12],-0.563%
same,outcome,[13],inactive
Cc1o[nH]c(=O)c1CC(N)C(=O)O (stereo not drawn),Potency,[1],inactive
same,Potency,[2],inactive
same,outcome,[5],inactive
same,outcome,[6],inactive
same,Potency,[8],inactive
same,Potency,[9],inactive
same,Potency,[10],inactive
same,Potency,[11],inactive
same,Potency,[12],inactive
same,viability change,[12],2.81%
same,outcome,[13],inactive
same,Potency,[15],inactive
Cc1cc([C@@H]2CCCN2C)on1,Potency,[1],inactive
same,Potency,[2],inactive
same,Potency,[3],inactive
same,Potency,[4],inactive
same,outcome,[5],inactive
same,Potency,[8],inactive
same,Potency,[16],inactive
same,Potency,[9],inactive
same,Potency,[10],inactive
same,Potency,[11],inactive
same,Potency,[12],inactive
same,viability change,[12],4.53%
same,outcome,[13],inactive
O=[N+]([O-])/C=C/c1ccc2c(c1)OCO2,Potency,[1],7.52 µM (active)
same,Potency,[2],inactive
same,Potency,[3],inactive
same,Potency,[4],14.1 µM (active)
same,outcome,[5],inactive
same,Potency,[8],inactive
same,Potency,[10],inactive
same,Potency,[11],20.6 µM (active)
same,outcome,[13],inactive
COc1ccc2c(c1)[C@@]13CCCC[C@H]1[C@@H](C2)NCC3,Potency,[1],inactive
same,Potency,[2],inactive
same,Potency,[3],inactive
same,Potency,[4],inactive
same,outcome,[5],inactive
same,outcome,[7],inactive
same,Potency,[8],inactive
same,Potency,[16],inactive
same,Potency,[9],inactive
same,Potency,[10],inactive
same,Potency,[11],inactive
same,outcome,[13],inactive
same,outcome,[14],inactive
same,Potency,[15],inactive

# — PubChem BioAssay (NCATS)
